Where “and” joins values, the source holds several entries; their conditions need not be identical. Identical values can stand only once. Records with an inconclusive call do not appear. Values without a mark were called inactive. Calls of active or inactive are those of the source. Calls follow the shape of the dose curve; as a rule, active = well fitted curve in the direction sought with a large enough effect; inconclusive = small, poorly fitted or top-dose-only effect, or another doubt; inactive = no such curve, though single readings can be large; an effect the other way counts as inactive or inconclusive.

A short description of assay [1]: Viability qHTS for spleen associated tyrosine kinase inhibitor (SYKi) drug resistant MV4-11 cells (AID 1963824). Also: nearly all actives have a fitted effect of over 35% in size. Summed up:
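SYK inhibitor-resistant MV4-11 AML cells, 500 per well, added to predispensed compounds and incubated 72 hr at 37 C, 5% CO2. Viability measured by CellTiter-Glo luminescence after 10 min at room temperature.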
A general note: In qHTS, concentration-response curves come from the screen itself.

Assay [2] is described as follows: Quantitative highthroughput screen to assess conditional lethalithy of SEM cells grown in RPMI1640 with unreated serum (RPMI+s) (AID 1963883). Also: nearly all actives have a fitted effect of over 35% in size.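 As to Viability: 100% = DMSO wells and 0% = empty wells without cells.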 Summed up: (§1)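 Each medium arm—HPLM with 10% dialyzed FBS, or RPMI1640 with 5 mM glucose and 10% untreated or dialyzed FBS—was screened against an 11-point, 3-fold compound titration for 48 h at 37 °C, with CellTiter-Glo luminescence as endpoint.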

Assay [3] is described as follows: Quantitative highthroughput screen to assess conditional lethalithy of P12 Ichikawa cells grown in Human Plasma-Like Medium with dialyzed fetal bovine serum (HPLM+ds) (AID 1963879). Also: nearly all actives have a fitted effect of over 35% in size. As to Viability: series mostly up to about 46 µM. The following applies: Potency: viability. Summed up:
as §1

Assay [4] in a line: Quantitative highthroughput screen to assess conditional lethalithy of P12 Ichikawa cells grown in RPMI1640 with dialyzed fetal bovine serum (RPMI+ds) (AID 1963880). Also: nearly all actives have a fitted effect of over 35% in size.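 As to Viability: 100% = DMSO wells and 0% = empty wells on each plate.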 The following applies: Potency: P12-Ichikawa viability. Put shortly:
as §1

Assay [5] in a line: Quantitative highthroughput screen to assess conditional lethalithy of P12 Ichikawa cells grown in RPMI1640 with untreated serum (RPMI+s) (AID 1963881). Also: nearly all actives have a fitted effect of over 35% in size.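 As to Viability: series mostly up to about 46 µM; 100% = DMSO wells and 0% = empty wells without cells.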 The following applies: Potency: viability. Put shortly: as §1
Assay [6] can be described thus: Quantitative highthroughput screen to assess conditional lethalithy of SEM cells grown in Human Plasma-Like Medium with dialyzed fetal bovine serum (HPLM+ds) (AID 1963882). Also: nearly all actives have a fitted effect of over 35% in size. As to Viability: series mostly up to about 46 µM. Summed up:
as §1

Assay [7] in a line: Quantitative highthroughput screen to assess conditional lethalithy of SEM cells grown in RPMI1640 with dialyzed fetal bovine serum (RPMI+ds) (AID 1963884). Also: nearly all actives have a fitted effect of over 35% in size.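 As to Viability: series mostly up to about 46 µM; 100% = DMSO control wells and 0% = empty wells without cells.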 Put shortly:
as §1

A short description of assay [8]: Cellular viability qHTS for adrenocortical cancer (ACC) cell line SW-13 (AID 1963989). Also: nearly all actives have a fitted effect of over 65% in size.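 As to activity (max response): cells grown in serum-free medium with ITS supplement; % is scaled to controls: 0 for no effect and ±100 for the full control effect.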 The following applies: SW-13 ACC cells viability, CellTiter-Glo, 48 h; activity (max response): hits give low values. Summed up: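 IC50 and maximal-response values come from four-parameter logistic fits of titration data. SW-13 cells in serum-free medium received compounds (up to 46 uM final) for 48 h before CellTiter-Glo luminescence.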

Assay [9] is described as follows: Cellular viability qHTS for adrenocortical cancer (ACC) cell line NCI-H295R (AID 1963990). Also: nearly all actives have a fitted effect of over 60% in size. Summed up: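 Adrenocortical carcinoma cells, suspended at 300 000 cells/mL in serum-free DMEM plus ITS, rested overnight before pin transfer of compound. After two days' incubation, ATP-dependent luminescence was recorded and curve-fitted.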
Potency is read from the fitted curve at half-maximal effect.

Take `Nc1nc(N)c2nc(CNc3ccc(C(=O)NC(CCC(=O)O)C(=O)O)cc3)cnc2n1` (stereo not drawn): the Potency in assay [1] is 0.0148 µM (active); in assay [2], 0.0418 µM (active).
With `CN(C)c1ccccc1CN1CCCN(Cc2ccccc2N(C)C)C1c1ccncc1`, the Potency in [1] was 7.42 µM (active); in [8] it was 28.2 µM (active). For the same compound, the Potency entry in assay [3], in assay [4], in [5], in assay [6] and in [7] was “inactive” in each case.
Consider `O=C(NC1CC1)c1cccc(-c2ccc3c(NC(=O)C4CC4)n[nH]c3c2)c1`, for which the Potency in assay [1] is 4.68 µM (active); in assay [4], 11.8 µM (active); in assay [5], 11.8 µM (active); in [2] it was 14.8 µM (active); in [8], 3.55 µM (active); in assay [9], 15.8 µM (active).
With `O=c1ncn2nc(Sc3ccc(F)cc3F)ccc2c1-c1c(Cl)cccc1Cl`, the Potency was 8.2 µM (active) in assay [1] and 16.6 µM (active) in assay [2]. In addition, the activity (max response) in [8] is -0.752%. Also, in assay [9], the Potency result was “inactive”.
As for `CC1(COc2ccc3c(c2)ncn3-c2ccc3cccc(N4CCC(N)CC4)c3n2)COC1`, the Potency in [1] was 11.6 nM (active) and 10.5 nM (active); in assay [3], 10.5 µM (active); in assay [2], 0.0209 µM (active); in [8], 25.1 µM (active); in assay [9], 14.1 µM (active).
With `O=C(CCCN1CCN(c2ccc(F)cc2)CC1)NC1c2ccccc2CSc2ccccc21` (stereo not drawn), the Potency in assay [1] is 14.6 µM (active). Moreover, the Potency result in [6] was “inactive”. Further, in [8], the activity (max response) was -20.8%.
On to `O=C(O)CCCCC(CCSCc1ccccc1)SCc1ccccc1` (stereo not drawn), for which the values for the Potency in [1] and in assay [3] were 13.2 µM (active) and 14.8 µM (active), respectively. Also, the Potency result in [6], in assay [2] and in assay [7] was “inactive” throughout. Besides, in assay [8], the activity (max response) is -7.05%.
As for `O=C(Nc1ncc(-c2cc(C(F)F)nn2-c2c(Cl)cccc2Cl)s1)C1CC1`, the Potency is 0.372 µM (active) in assay [1]; 0.935 µM (active) in assay [3]; 1.18 µM (active) in assay [4]; 0.935 µM (active) in assay [5]; 1.32 µM (active) in assay [6]; 1.32 µM (active) in assay [7]. In assay [8], the Potency was 0.316 µM (active).
For `C[C@@]1(C(=O)Nc2ccc(F)nc2)CCCN1c1nc(Nc2cc(C3CC3)[nH]n2)c2cccn2n1`, the Potency in [1] is 1.84 µM (active); in assay [3], 2.96 µM (active); in assay [5], 2.96 µM (active); in assay [6], 4.18 µM (active); in [7] it was 3.32 µM (active); in assay [9], 0.199 µM (active).
As for `N#CNC(=NCCCCCCOc1ccc(Cl)cc1)Nc1ccncc1`, the Potency in [1] was 0.0042 µM (active); in assay [4], 0.0019 µM (active); in [5] it was 0.0026 µM (active); in [8], 0.0398 µM (active). In addition, the Potency result in assay [6], in assay [2] and in assay [7] was “inactive” throughout.
Turning to `CCc1c2c(nc3ccc(O)cc13)-c1cc3c(c(=O)n1C2)COC(=O)[C@]3(O)CC`, the Potency is 0.0083 µM (active) in assay [1]; 0.0053 µM (active) in assay [3]; 0.0042 µM (active) in [4]; 0.0053 µM (active) in assay [5]; 0.0148 µM (active) in assay [6]; 0.0083 µM (active) in [2]. For the same compound, the results for the Potency in assay [7] and in assay [8] were 0.0105 µM (active) and 0.224 µM (active), respectively.
For the compound `Cc1c(C(=O)NN2CCCCC2)nn(-c2ccc(Cl)cc2Cl)c1-c1ccc(Cl)cc1`, the Potency in assay [1] is 23.7 µM (active); in [4] it was 3.32 µM (active); in [8], 28.2 µM (active); in assay [9] it was 20.6 µM (active) and 28.2 µM (active). In addition, the Potency entry in assay [6] and in assay [2] was “inactive” in each case.
With `CCCCCCCCCCCC(CC1OC(=O)C1CCCCCC)OC(=O)C(CC(C)C)NC=O` (stereo not drawn), the Potency in assay [1] is 3.72 µM (active); in assay [3], 20.9 µM (active); in [4] it was 23.5 µM (active); in [5] it was 20.9 µM (active); in [6], 18.7 µM (active); in [2] it was 5.9 µM (active). For the same compound, in assay [7], the Potency was 11.8 µM (active). For the same compound, the activity (max response) in [8] was 11.6%. In addition, the Potency entry in [9] is “inactive”.
With `CC(C)C(=O)OCC(=O)[C@@]12O[C@H](C3CCCCC3)O[C@@H]1C[C@H]1[C@@H]3CCC4=CC(=O)C=C[C@]4(C)[C@H]3[C@@H](O)C[C@@]12C`, the Potency in assay [1] was 2.95 µM (active). The activity (max response) in [8] was -10.3%.
The corresponding values for `Nc1ccc(S(=O)(=O)NCc2ccccc2)cc1` are “inactive” and -7%.
The corresponding values for `Cc1ccc(NC(=O)Nc2nnc(Sc3ncnc4cc(OCCCN5CCOCC5)ccc34)s2)cc1` are 0.0166 µM (active) and -9.58%.
As to `C=CC(=O)N[C@H]1CN(c2nc(Nc3cn(C)nc3OC)c3ncn(C)c3n2)C[C@@H]1F`, the values for the Potency in [1] and in assay [8] were 18.6 µM (active) and 0.199 µM (active), respectively.
Turning to `COc1ccc(N(C)c2nc(C)nc3ccccc23)cc1`, the Potency is 0.0042 µM (active) in [1] and 0.0112 µM (active) in [8].
Turning to `CC(C)(C)C[C@H]1N[C@@H](C(=O)NC2CCC(O)CC2)[C@H](c2cccc(Cl)c2F)[C@@]12C(=O)Nc1cc(Cl)ccc12` (stereo partly drawn), the Potency was 6.61 µM (active) in [1] and 25.1 µM (active) in assay [8].
